From PubChem BioAssay AID1159580 (chemical genetic matrix, 2015)
About 2,000 (36%) of roughly 5,500 compounds were called active. Roughly 18% stayed inconclusive and do not appear here. Cut-off read from the data, not from the text of the source: active = normalized growth mostly below about 0.91 (no sharp cut-off); inconclusive = no clear call, values can overlap the other calls; inactive = mostly above about 0.92. Some of the results follow.

Assay: chemical genetic growth profiling, strain panel (AID 1159580);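 note: tested at 20 µM; growth read once vehicle control cultures reached saturation at 30 °C; 1 = growth at the plate median or of vehicle wells; lower values mean less growth of the strain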
Settings: S. cerevisiae deletion strains, growth OD

Measured: normalized growth

COc1ccc(-c2oc3cc(OC)c(OC)c(OC)c3c(=O)c2OC)cc1
inactive: locus YAL021C, strain ccr4, active compounds read low 0.993 | locus YAL030W, strain snc1, active compounds read low 0.979 | locus YBR023C, strain chs3, active compounds read low 0.919 | locus YBR171W, strain sec66, active compounds read low 0.978 | locus YBR231C, strain swc5, active compounds read low 0.93 | locus YBR279W, strain paf1, active compounds read low 0.982 | locus YCL011C, strain gbp2, active compounds read low 0.955 | locus YCL016C, strain dcc1, active compounds read low 0.948 | locus YCL061C, strain MRC1, active compounds read low 0.964 | locus YCL069W, strain vba3, active compounds read low 0.993 | locus YCR088W, strain abp1, active compounds read low 0.991 | locus YDL005C, strain med2, active compounds read low 0.982 | locus YDL040C, strain nat1, active compounds read low 0.984 | locus YDR001C, strain nth1, active compounds read low 0.982 | locus YDR069C, strain doa4, active compounds read low 0.987 | locus YDR159W, strain sac3, active compounds read low 0.982 | locus YDR195W, strain ref2 1.04 | locus YDR297W, strain sur2, active compounds read low 0.976 | locus YDR334W, strain swr1, active compounds read low 0.98 | locus YDR335W, strain msn5, active compounds read low 0.985 | locus YEL003W, strain gim4, active compounds read low 0.977 | locus YEL037C, strain rad23, active compounds read low 0.982 | locus YEL061C, strain CIN8 (second series), active compounds read low 0.98 | locus YER015W, strain faa2, active compounds read low 0.981 | locus YER016W, strain bim1, active compounds read low 0.988 | locus YER111C, strain swi4, active compounds read low 0.983 | locus YFR010W, strain ubp6, active compounds read low 0.981 | locus YGL167C, strain pmr1, active compounds read low 0.976 | locus YGL173C, strain kem1, active compounds read low 0.97 | locus YGL227W, strain vid30, active compounds read low 0.987 | locus YGL240W, strain doc1, active compounds read low 0.959 | locus YHR013C, strain ard1, active compounds read low 0.87 | locus YHR027C, strain rpn1, active compounds read low 0.983 | locus YHR030C, strain SLT2, active compounds read low 1.02 | locus YHR079C, strain IRE1, active compounds read low 1.02 | locus YJL092W, strain hpr5, active compounds read low 0.984 | locus YJL095W, strain BCK1 (second series), active compounds read low 0.972 | locus YJL095W, strain BCK1, active compounds read low 0.959 | locus YJL115W, strain asf1, active compounds read low 0.997 | locus YJL129C, strain trk1, active compounds read low 0.907 | locus YJL154C, strain vps35, active compounds read low 0.994 | locus YJL164C, strain tpk1, active compounds read low 0.928 | locus YJL166W, strain qcr8, active compounds read low 0.934 | locus YJL187C, strain SWE1, active compounds read low 0.98 | locus YJR066W, strain TOR1, active compounds read low 0.967 | locus YKL160W, strain elf1, active compounds read low 0.945 | locus YKR026C, strain gcn3, active compounds read low 0.978 | locus YKR091W, strain srl3, active compounds read low 0.99 | locus YLL001W, strain dnm1, active compounds read low 0.953 | locus YLL026W, active compounds read low 0.983 | locus YLL041C, strain sdh2, active compounds read low 0.985 | locus YLR027C, strain aat2, active compounds read low 0.96 | locus YLR113W, strain HOG1, active compounds read low 0.887 | locus YLR258W, strain gsy2, active compounds read low 0.967 | locus YLR342W, strain FKS1, active compounds read low 0.989 | locus YLR357W, strain rsc2, active compounds read low 0.896 | locus YLR370C, strain arc18, active compounds read low 0.969 | locus YLR384C, strain iki3, active compounds read low 0.974 | locus YML120C, strain ndi1, active compounds read low 0.966 | locus YMR058W, strain fet3, active compounds read low 0.959 | locus YMR125W, strain sto1, active compounds read low 0.96 | locus YMR129W, active compounds read low 0.992 | locus YMR205C, strain PFK2, active compounds read low 0.926 | locus YMR231W, strain pep5, active compounds read low 1 | locus YNL183C, strain NPR1, active compounds read low 0.928 | locus YNL209W, strain ssb2, active compounds read low 0.989 | locus YNL248C, strain rpa49, active compounds read low 0.984 | locus YNL322C, strain KRE1 (second series), active compounds read low 0.98 | locus YNR049C, strain mso1, active compounds read low 0.991 | locus YOR001W, strain rrp6, active compounds read low 0.978 | locus YOR070C, strain gyp1, active compounds read low 0.978 | locus YOR080W, strain dia2, active compounds read low 0.991 | locus YOR083W, strain WHI5, active compounds read low 0.915 | locus YOR106W, strain vam3, active compounds read low 0.942 | locus YOR231W, strain MKK1, active compounds read low 1.02 | locus YOR265W, strain rbl2, active compounds read low 0.968 | locus YOR270C, strain vph1, active compounds read low 0.785 | locus YOR290C, strain snf2, active compounds read low 0.88 | locus YPL051W, strain arl3, active compounds read low 0.927 | locus YPL078C, strain atp4, active compounds read low 0.93 | locus YPL106C, strain sse1, active compounds read low 0.944 | locus YPL240C, strain hsp82, active compounds read low 0.969 | locus YPL256C, strain CLN2, active compounds read low 1.04
active: locus YAL026C, strain drs2, active compounds read low 0.881 | locus YBL061C, strain skt5, active compounds read low 0.911 | locus YBR009C, strain hhf1, active compounds read low 0.899 | locus YDR137W, strain rgp1, active compounds read low 0.797 | locus YDR392W, strain spt3, active compounds read low 0.421 | locus YER155C, strain BEM2 (second series), active compounds read low 0.84 | locus YGL253W, strain hxk2, active compounds read low 0.89 | locus YHR142W, strain chs7, active compounds read low 0.718 | locus YLR221C, strain rsa3, active compounds read low 0.907 | locus YLR262C, strain YPT6 (second series), active compounds read low 0.795 | locus YLR320W, strain mms22, active compounds read low 0.815 | locus YNL071W, strain lat1, active compounds read low 0.734
